Results on nine compounds are retold here after PubChem BioAssay (EPA / NIEHS).

Values joined by “and” are separate entries in the source; they are usually repeats but may differ in a detail not shown here. Equal values may be shown once. Results filed as inconclusive are left out. A structure can be active in one record and inactive in another. Active and inactive are the calls of the source. The calls were made as follows: active = hit-call score of the fitted dose curve at least 0.9, where 1 is the maximum; inconclusive = response in the unintended direction; inactive = score below 0.9.

rabbit Imidazoline 2 Central (I2C), CKB (gene 100009085), sequence (P00567 whole entry, looked up): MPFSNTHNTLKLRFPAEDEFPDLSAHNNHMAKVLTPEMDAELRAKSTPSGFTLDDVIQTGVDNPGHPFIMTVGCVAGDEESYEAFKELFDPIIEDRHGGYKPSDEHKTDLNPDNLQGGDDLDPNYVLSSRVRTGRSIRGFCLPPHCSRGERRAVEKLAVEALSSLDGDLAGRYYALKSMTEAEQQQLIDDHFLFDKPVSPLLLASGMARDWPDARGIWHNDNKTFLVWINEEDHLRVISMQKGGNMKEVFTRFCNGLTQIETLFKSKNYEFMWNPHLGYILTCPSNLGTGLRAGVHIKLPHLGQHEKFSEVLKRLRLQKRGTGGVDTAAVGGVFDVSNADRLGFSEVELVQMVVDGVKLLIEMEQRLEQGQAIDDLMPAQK

One test deals with rabbit Imidazoline 2 Central (I2C), CKB (gene 100009085) (UniProt P00567). The test is described as follows: NVS_ENZ_rabI2C: NovaScreen (NVS) Enzymatic Assay for rabbit Imidazoline 2 Central (I2C) (AID 2283228). In short, it runs like this:
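Rabbit brain membranes, cell-free; readout by filter-based scintillation counting 1.5 hours after dosing, loss of signal vs DMSO. Initial duplicate test at 25 uM, then concentration-response with 50 uM top concentration.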
`C=CCOC(Cn1ccnc1)c1ccc(Cl)cc1Cl` (stereo unspecified): the AC50 is 25 µM (active). With `S=C([S-])NCCNC(=S)[S-].[Mn+2]`, the call was inactive. As for `c1ccc2[nH]c(-c3cscn3)nc2c1`, the half-maximal activity concentration (AC50) is 4.07 µM (active). In the case of `CCCCC(CC)CN1C(=O)C2C3C=CC(C3)C2C1=O` (stereo unspecified), the outcome was inactive. As to `S=C(S)NCCNC(=S)S.[Mn+2].[S-]C([S-])=NCCN=C([S-])[S-].[Zn+2]`, the AC50 is 1.34 µM (active) and the compound was classed as inactive.

The target in the next test is human Vascular Endothelial Growth Factor Receptor 3 (VEGFR3), FLT4 (gene 2324) (UniProt P35916). In words: NVS_ENZ_hVEGFR3: NovaScreen (NVS) Enzymatic Assay for human Vascular Endothelial Growth Factor Receptor 3 (VEGFR3) (AID 2283229). In short, it runs like this: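 Chemicals first run in duplicate at 25 uM, with actives re-tested in concentration series to a top of 50 uM. Recombinant VEGFR3 activity measured after 1 h via fluorescence with mobility-shift product separation; inhibition fitted relative to DMSO.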
human Vascular Endothelial Growth Factor Receptor 3 (VEGFR3), FLT4 (gene 2324), sequence (P35916 whole entry, looked up): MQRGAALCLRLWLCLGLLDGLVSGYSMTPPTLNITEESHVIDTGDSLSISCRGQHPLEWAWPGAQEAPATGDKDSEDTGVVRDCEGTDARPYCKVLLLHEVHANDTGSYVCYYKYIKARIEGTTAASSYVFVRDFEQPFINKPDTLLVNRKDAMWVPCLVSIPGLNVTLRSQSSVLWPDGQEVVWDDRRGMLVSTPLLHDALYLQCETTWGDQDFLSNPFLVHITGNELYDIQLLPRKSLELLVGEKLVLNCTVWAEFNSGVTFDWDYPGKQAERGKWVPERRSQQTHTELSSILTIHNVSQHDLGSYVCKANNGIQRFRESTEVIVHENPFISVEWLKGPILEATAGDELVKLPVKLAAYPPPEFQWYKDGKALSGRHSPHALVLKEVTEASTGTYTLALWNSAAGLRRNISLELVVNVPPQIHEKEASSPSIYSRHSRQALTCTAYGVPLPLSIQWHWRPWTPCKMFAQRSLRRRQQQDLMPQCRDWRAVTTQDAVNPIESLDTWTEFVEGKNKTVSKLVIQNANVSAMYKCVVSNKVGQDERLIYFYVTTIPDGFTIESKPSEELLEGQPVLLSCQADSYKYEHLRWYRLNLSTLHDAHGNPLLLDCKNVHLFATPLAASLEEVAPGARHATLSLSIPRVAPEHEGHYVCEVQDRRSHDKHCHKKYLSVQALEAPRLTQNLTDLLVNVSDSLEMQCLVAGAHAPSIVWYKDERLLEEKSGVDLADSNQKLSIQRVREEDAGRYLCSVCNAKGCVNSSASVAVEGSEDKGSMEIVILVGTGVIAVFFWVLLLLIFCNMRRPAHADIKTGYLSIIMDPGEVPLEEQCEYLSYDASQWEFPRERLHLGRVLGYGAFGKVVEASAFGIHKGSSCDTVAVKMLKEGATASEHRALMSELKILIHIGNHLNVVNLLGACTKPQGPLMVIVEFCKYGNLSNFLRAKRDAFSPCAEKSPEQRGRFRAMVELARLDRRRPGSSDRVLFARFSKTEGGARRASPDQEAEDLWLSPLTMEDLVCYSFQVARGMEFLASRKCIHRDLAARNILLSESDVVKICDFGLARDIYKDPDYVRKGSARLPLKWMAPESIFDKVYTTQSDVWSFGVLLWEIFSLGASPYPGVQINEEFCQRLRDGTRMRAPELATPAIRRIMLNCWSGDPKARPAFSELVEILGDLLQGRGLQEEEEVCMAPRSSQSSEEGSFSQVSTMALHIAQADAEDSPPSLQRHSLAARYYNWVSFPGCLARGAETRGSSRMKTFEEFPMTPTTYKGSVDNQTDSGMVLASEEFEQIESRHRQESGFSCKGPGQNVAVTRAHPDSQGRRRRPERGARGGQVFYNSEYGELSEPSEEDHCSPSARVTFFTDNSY
Regarding `O=C(O)C1(C(=O)Nc2ccc(Cl)cc2Cl)CC1`, the AC50 is 14.9 µM (active).

`CCOC(=O)c1ccc(O)cc1`: the call was inactive. On to `S=C(S)NCCNC(=S)S.[Mn+2].[S-]C([S-])=NCCN=C([S-])[S-].[Zn+2]`, for which the AC50 is 2.42 µM (active) and 1.31 µM (active).

Turning to `COCCO`, the compound was classed as inactive.

As for `CC(C)(c1ccc(O)cc1)c1ccc(O)cc1`, the result was inactive.

Usually AC50 stands for the concentration at which the activity in the assay is half-maximal.
